Compounds with a hit are over-represented: about 6.2% of the library has one in this group of screens.
Gal4-VP16 FLuc = counter-screen for ROR gamma inhibitors: Gal4-VP16 reporter. Drosophila S2 Gal4-VP16 UAS-luciferase, luminescence, 20 h. Potency, µM (series often up to 53.6 µM), without a hit: at the highest dose activity, negative = inhibition, hits mostly inhibitors. 310,000 compounds, 3.5% hits;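 also: Gal4-VP16 expression switched on by copper sulfate through the metallothionein promoter; nearly all actives have a fitted effect of over 50% in size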
RORg inh = inhibitors of mouse ROR gamma transcriptional activity. P51450. Drosophila S2 Gal4-RORgamma UAS-luciferase reporter, 20 h. Potency, µM (series often up to 53.6 µM), inactives show at the highest dose activity change, negative = inhibition, usual class: inhibitors. 310,000 compounds, 5.4% hits. AID 2551; also: nearly all actives have a fitted effect of over 60% in size
Target sequence (P51450 whole entry, looked up, the tested form may be a part): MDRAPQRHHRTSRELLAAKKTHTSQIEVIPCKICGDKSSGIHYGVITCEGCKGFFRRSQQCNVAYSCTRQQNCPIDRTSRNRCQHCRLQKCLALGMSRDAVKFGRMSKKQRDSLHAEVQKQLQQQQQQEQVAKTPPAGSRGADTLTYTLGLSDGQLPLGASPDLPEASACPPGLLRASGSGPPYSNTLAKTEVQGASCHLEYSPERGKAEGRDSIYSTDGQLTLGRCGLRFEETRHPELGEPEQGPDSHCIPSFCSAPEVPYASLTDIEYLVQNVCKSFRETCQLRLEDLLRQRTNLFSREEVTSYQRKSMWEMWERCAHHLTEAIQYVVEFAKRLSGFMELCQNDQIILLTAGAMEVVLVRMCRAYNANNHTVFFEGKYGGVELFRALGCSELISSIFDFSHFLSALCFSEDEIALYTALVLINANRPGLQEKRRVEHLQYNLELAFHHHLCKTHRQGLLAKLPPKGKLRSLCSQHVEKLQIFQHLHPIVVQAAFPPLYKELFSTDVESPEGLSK
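Stably transfected Drosophila Schneider cells are the test system, with ROR gamma fused to Gal4 and luciferase under UAS control; luminescence is read after 20 hr of 700 uM copper sulfate induction at ambient temperature.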
Luc counter = blocks Kinase-Glo luciferase, a counter-screen artifact | Q27757 | 200,000 compounds, 0.28% hits | Potency, µM (doses to about 38.3 µM), without a hit: top-dose activity change, negative = inhibition, most hits filed as inhibitors | Kinase-Glo luciferase, ATP luminescence, 8 min; also: nearly all actives have a fitted effect of over 60% in size
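Kinase-Glo luciferase light output from ATP and luciferin was measured with 10 uM ATP, within the enzyme's linear range. Buffer: 50 mM imidazole pH 7.2, 50 mM KCl, 7 mM MgCl2, 0.01% Tween 20, 0.05% BSA; luminescence read after 8 min at ambient temperature.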
The depositor's hits bear a star; ? = inconclusive; . = no result given; [ ] = dose if it differs, or a comment. Calls follow the shape of the dose curve; as a rule, active = well fitted curve in the direction sought with a large enough effect; inconclusive = small, poorly fitted or top-dose-only effect, or another doubt; inactive = no such curve, though single readings can be large; an effect the other way counts as inactive or inconclusive. % is scaled to controls: 0 for no effect and ±100 for the full control effect; potency is read from the fitted curve at half-maximal effect.

SMILES	Gal4-VP16 FLuc	RORg inh	Luc counter
CCN(CC)CCCC(C)n1c(-c2ccccc2)nc2c(N(CCOC)CCOC)nc(C)nc21 (stereo not given)	-8.0%	-21.8%	-3.4%
COc1ncc2nc(-c3cccs3)c(=O)n(Cc3ccc(F)cc3)c2n1	-6.1%	-21.3%	.
COc1cc(/C=N/NC(=O)c2cccc([N+](=O)[O-])c2)cc(OC)c1O	8.4%	-18.3%	-1.5%
CC(=O)Nc1c(C#N)c(C(C)(C)C)cn1C	-5.1%	?	7.2%
COC(=O)C(C(=O)OC)C(C[N+](=O)[O-])c1ccc(OC)c(OC)c1 (stereo not given)	-3.8%	1.3%	-3.4%
OC1CCC(NC(=S)Nc2ccc(SC(F)F)cc2)CC1 (stereo not given)	-2.1%	-27.8%	1.1%
O=C(CCCCCn1c(=S)[nH]c2cc3c(cc2c1=O)OCO3)N1CCN(Cc2ccccc2)CC1	.	-5.3%[0.365 µM]	1.1%
O=C(NC1CCCCCCC1)c1ccccc1O	6.6%	?	-0.6%
CCc1ccccc1N(CC(=O)NCc1ccco1)C(=O)CCC(=O)Nc1nccs1	1.4%	39.8%	.
O=C(Nc1cccc(-n2cccn2)c1)C1CCCN(Cc2ccc(C#CCCO)cc2)C1 (stereo not given)	-18.8%	-7.0%	.
Cc1ccc2nc(SCC(=O)c3ccc(O)cc3O)[nH]c2c1	3.16µM*	-94.2%	.
O=C(C1CCN(S(=O)(=O)N2CCC3(CC2)OCCO3)CC1)N1CCCCC1	5.3%	-0.7%	14.0%
Cc1ccc(CN2CCN(Cc3ccco3)CC2)cc1	-4.1%	-13.0%	.
COc1ccc(-c2nnc(-c3ccc(N(C)C)cc3)o2)cc1	-25.9%	0.794µM*	0.7%
O=C(NNC(=S)NCc1ccco1)c1ccc(Cl)s1	-12.1%	1.78µM*	1.8%
Cc1ccc(S(=O)(=O)CCC(=O)OCC(=O)c2ccc(C)c(C)c2)cc1	-5.8%	-1.0%	1.1%
Cc1ccc(S(=O)(=O)[N-]c2nc3ccccc3nc2-[n+]2cc(C)cc(C)c2)cc1	5.2%	2.2%	.
O=c1c2cn[nH]c2[nH]c(=S)n1-c1cccc(Cl)c1	2.2%	?	1.9%
O=C(Nc1ccc(NC(=S)NC(=O)c2cccs2)cc1)c1ccco1	-21.8%	11.2µM*	0.1%
S=c1[nH]nc(-c2ccco2)n1/N=C/c1cccc(Cl)c1Cl	?	?	3.8%
O=C(COC(=O)c1cc(NS(=O)(=O)c2cccs2)ccc1O)Nc1ccc(F)c(F)c1F	-8.3%	32.9%	0.2%
Cc1ccc(-c2cn(-c3ccccc3)c3[n+]2CCCS3)cc1	11.2µM*	0.0%	2.6%
COc1ccc(CCNC(=O)CSc2ncn[nH]2)cc1	-2.9%	20.9%	-3.9%
COc1ccc(NC(=O)N2CC[C@@]3(CCCN(C(=O)c4c(C)noc4C)C3)C2)cc1	-11.6%	5.5%	-4.8%
CC(C)(C)c1cc(CCC(=O)N2CCCC2)cc(C(C)(C)C)c1O	-6.7%	-14.4%	.
SMILES	Gal4-VP16 FLuc	RORg inh	Luc counter
COC(=O)c1cccc(NC(=S)NCc2ccco2)c1	-18.0%	?	0.4%
Cc1ccc(S(=O)(=O)/N=C(/NC(=S)Nc2ccccc2)c2ccccc2)cc1	3.0%	-34.4%	0.8%
CN(CCC#N)C(=S)Nc1ccc(Oc2ccccc2)cc1	19.2%	36.1%	1.1%
CCCCOc1ccc(/C=N/NC(=S)Nc2cccc(C)c2C)cc1	3.16µM*	1.78µM*	-4.7%
Cc1[nH]n(-c2ccc([N+](=O)[O-])cc2)c(=O)c1C=NCCN1CCN(C(=O)C(C)C)CC1	3.3%	?	10µM*
Cc1ccc(C(=O)NN2C(=O)c3ccc(S(=O)(=O)c4ccc(C(=O)O)cc4)cc3C2=O)cc1	4.5%	-20.9%	2.6%
CCN(CC1COc2ccccc2O1)C(=S)NC1CC2CCC1C2 (stereo not given)	?	8.91µM*	0.9%
O=c1c2sc(-c3ccccc3)cc2nc2n1CCCCC2	-15.0%	-3.1%	.
Cc1ccc(-n2ncc(N(C)C)c(Cl)c2=O)cc1	?	11.2µM*	-15.7%
COc1ccc(N(C(=O)CNC(=O)c2cccs2)C(C(=O)NC2CCCC2)c2cccnc2)cc1 (stereo not given)	8.3%	-10.3%	-0.8%
O=C(CCN1C(=O)S/C(=C\c2cccs2)C1=O)NC1=NCCS1	17.8µM*	?	0.0%
Cc1ccc(-c2nc(-c3ccncc3)no2)cc1	?	14.1µM*	.
CCN(CC(=O)Nc1c(C(=O)OC)[nH]c2ccc(C)cc12)c1ccc2c(c1)OCO2	10.1%	4.3%	.
Fc1ccc(C2NC(=S)NC3=C2N2CCC3CC2)cc1 (stereo not given)	-25.7%	-27.9%	-5.3%
CCn1c(-c2cccnc2)n[nH]c1=S	-9.9%	?	-3.1%
Cc1cccc([C@H]2[C@@H]3C=CC(C)C[C@@H]3C(=O)N2Cc2ccccc2)c1 (stereo not given in full)	-15.3%	11.0%	2.0%[39.9 µM]
Cc1ccc(S(=O)(=O)N(C)c2cc(S(N)(=O)=O)c(C)cc2C)cc1	-9.5%	23.8%	-1.5%
CC(C)CCNC(=O)C1CCN(S(=O)(=O)c2ccc(-n3cnnn3)cc2)CC1	2.1%	15.7%	.
O=C(CNC(=S)N(Cc1ccccc1)Cc1ccccc1F)NCCc1ccccc1	-27.6%	12.6µM*	0.4%
CC(C)(C)c1ccc(C(=O)Nc2nnc(SCC(=O)NCC3CCCO3)s2)cc1 (stereo not given)	7.08µM*	?	.
Cc1cccc(N(Cc2cc3ccccc3[nH]c2=O)C(=O)c2cccs2)c1	-24.2%	-9.7%	.
NC(=O)C1CCN(C(=O)CCC(=O)c2ccc(F)cc2)CC1	-0.8%	7.4%	.
COc1ccccc1NC(=S)NC(=O)c1ccc(-c2ccc(Cl)cc2)o1	?	1.78µM*	0.6%

From PubChem
